This passage reports composite z-score and z-score results from PubChem BioAssay.

The test system of assay [1] is PRMT1 (protein arginine N-methyltransferase 1). The experiment in a line: small molecules binding arginine methyltransferase PRMT1 – biochemical, small-molecule microarray, 635 nm fluorescence, primary screen (AID 1088).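 Also: binding of Prmt1 protein to compounds spotted on small-molecule microarray slides.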 The note with it: higher = more signal.
A short description of assay [2]: growth effects on S. cerevisiae YJM789 – YJM789 clinical isolate, OD600, 24 h, basal, primary screen (AID 1089).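 Also: growth of clinical yeast isolate S. cerevisiae YJM 789 seeded 1000 cells per well; test concentration not given here.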 The note with it: higher = more signal, called active from +8 up or from −8 down.
Assay [3] can be described thus: S. pombe growth modifiers, basal conditions – strain 972, OD600, 24 h, no modulator, primary screen (AID 1090).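 Also: basal condition with compound alone and no growth modifier present; test concentration not given here.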 The note with it: S. pombe 972 growth, higher = more signal, called active from +8 up or from −8 down.
Assay [4] can be described thus: budding yeast growth modifiers under rapamycin – strain BY4716, OD600, 96 h, primary screen (AID 1091). Also: test concentration not given here. The note with it: S. cerevisiae BY4716 + rapamycin, higher = more signal, called active from +8 up or from −8 down.
Assay [5] addresses Torsin-1A-interacting protein 2 (Homo sapiens) (UniProt Q8NFQ8). Nature of the assay: small molecules binding lysate-expressed LULL1 – cell lysate, human LULL1 lysate, 635/667 nm fluorescence, primary screen (AID 1092).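 Also: probe is lysate of COS7 cells overexpressing human LULL1; score merges per-feature 667 nm fluorescence with signal-to-noise.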 The note with it: small-molecule microarray, hLULL1 lysate binding, 635 nm fluorescence; higher = more signal.
A short description of assay [6]: optical density change of DRC41 E. coli – strain DRC41, OD650, 24 h, E. coli filamentation project, primary screen (AID 1093).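 Also: MC1000 strain lacking acrAB efflux and sulA so SOS filamentation is blocked; test concentration not given here.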 The note with it: E. coli DRC41 growth, higher = more signal, called active from +8 up or from −8 down.
Assay [7] in a line: probe aLefty2 binding to arrayed compounds – biochemical, biotinylated probe, 635/667 nm fluorescence, primary screen (AID 1094).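 Also: score merges spot fluorescence near 667 nm with spot signal-to-noise ratio.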 The note with it: small-molecule microarray, higher = more signal.
Assay [8] concerns Noggin (protein binding on small-molecule microarray). Nature of the assay: small molecules binding Noggin protein – biochemical, 635/667 nm fluorescence, primary screen (AID 1095).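 Also: score merges 667 nm feature fluorescence with signal to noise over triplicate slides.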 The settings on record: 635 nm fluorescence, higher = more signal.
Assay [9] deals with Neurogenic locus notch homolog protein 3 (Homo sapiens) (UniProt Q9UM47). Nature of the assay: small molecules binding NOTCH3 protein – biochemical, 635/667 nm fluorescence, primary screen (AID 1096). The note with it: small-molecule microarray, 635 nm fluorescence, higher = more signal.
Assay [10] is described as follows: probe aEGFR binding to arrayed compounds – biochemical, biotinylated probe, 635/667 nm fluorescence, primary screen (AID 1097).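 Also: probe is a biotinylated anti-EGFR antibody binding compounds printed on slides; score combines fluorescence near 667 nm and signal to noise of each spot.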 The note with it: small-molecule microarray, higher = more signal.
Assay [11] has as its system Plasmodium falciparum Sir2 (PF13_0152, Sir2A). The experiment in a line: Plasmodium falciparum Sir2A binding compounds – biochemical, small-molecule microarray, 635 nm fluorescence, primary screen (AID 1098).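 Also: score merges spot fluorescence intensity with its signal-to-noise ratio.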 The note with it: fluorescence 635 nm, higher = more signal.
The nature of assay [12]: probe aDKK1 binding to arrayed compounds – biochemical, biotinylated probe, 635/667 nm fluorescence, primary screen (AID 1099).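 Also: score merges 667nm spot fluorescence with signal to noise across triplicate slides; reference of the scale not given here.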 The note with it: small-molecule microarray, higher = more signal.
Assay [13] can be described thus: probe aCHRDL2 binding to arrayed compounds – biochemical, biotinylated probe, 635/667 nm fluorescence, primary screen (AID 1100). The settings on record: small-molecule microarray, higher = more signal.
The nature of assay [14]: change in splice reporter luminescence, either direction, cell-based, HEK293, spliceosome inhibition project, primary screen (AID 1101).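 Also: HEK293 cells carrying a splicing-competent luciferase reporter gene; test concentration not given here.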 The note with it: HEK293 splicing luciferase reporter, 24 h, higher = more signal, called active from +8 up or from −8 down.
For assay [15], the target named is Fibroblast growth factor 10 (Homo sapiens) (UniProt O15520). The experiment in a line: compounds binding fibroblast growth factor 10 – biochemical, small-molecule microarray, 635 nm fluorescence, primary screen (AID 1102). The settings on record: FGF10 binding, fluorescence 635 nm, higher = more signal.
Assay [16] relates to glycogen synthase kinase-3 (GSK3A per assay name; protocol says GSK3B). The experiment in a line: compounds binding glycogen synthase kinase-3 – biochemical, small-molecule microarray, 635 nm fluorescence, GSK3A, primary screen (AID 1103). Also: the record names both GSK3A and GSK3B. The settings on record: fluorescence 635 nm, higher = more signal.
Assay [17] has as its target Epidermal growth factor receptor (Homo sapiens) (UniProt P00533). The experiment in a line: compounds binding epidermal growth factor receptor – biochemical, small-molecule microarray, 635 nm fluorescence, primary screen (AID 1104).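 Also: score merges 667 nm emission intensity with spot signal to noise over triplicate slides.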 The note with it: EGFR binding, higher = more signal.
For assay [18], the target named is Follistatin-related protein 3 (Homo sapiens) (UniProt O95633). Nature of the assay: compounds binding follistatin-related protein 3 – biochemical, small-molecule microarray, 635 nm fluorescence, primary screen (AID 1105).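 Also: score merges emission near 667 nm and signal to noise per printed spot across three slides.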 The settings on record: FSTL3 binding, higher = more signal.
For assay [19], the target named is Dickkopf-related protein 1 (Homo sapiens) (UniProt O94907). Nature of the assay: small molecules binding DKK1 protein – biochemical, small-molecule microarray, 635 nm fluorescence scan, primary screen (AID 1106).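 Also: score merges emission near 667 nm with signal to noise over three replicate slides.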 The settings on record: higher = more signal.
The subject of assay [20] is Inhibin beta A chain (activin A). Nature of the assay: small molecules binding activin A – biochemical, small-molecule microarray, 635 nm fluorescence scan, primary screen (AID 1107).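 Also: mouse activin A protein probed at 4.33 µg/mL on printed slides; score merges bound-protein fluorescence near 667 nm with spot signal-to-noise.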 The note with it: INHBA, higher = more signal.

Each structure is given as a SMILES string. Calls of active or inactive are those of the source.

Sequence of Follistatin-related protein 3 (Homo sapiens) (O95633 whole entry, looked up): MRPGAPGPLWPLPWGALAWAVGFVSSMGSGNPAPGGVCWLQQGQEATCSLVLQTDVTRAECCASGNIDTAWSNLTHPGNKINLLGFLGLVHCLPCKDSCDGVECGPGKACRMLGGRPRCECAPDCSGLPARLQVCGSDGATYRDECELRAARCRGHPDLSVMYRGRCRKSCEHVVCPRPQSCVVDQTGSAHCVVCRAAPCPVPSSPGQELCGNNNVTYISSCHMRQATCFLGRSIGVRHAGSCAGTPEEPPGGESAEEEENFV
Sequence of Epidermal growth factor receptor (Homo sapiens) (P00533 whole entry, looked up): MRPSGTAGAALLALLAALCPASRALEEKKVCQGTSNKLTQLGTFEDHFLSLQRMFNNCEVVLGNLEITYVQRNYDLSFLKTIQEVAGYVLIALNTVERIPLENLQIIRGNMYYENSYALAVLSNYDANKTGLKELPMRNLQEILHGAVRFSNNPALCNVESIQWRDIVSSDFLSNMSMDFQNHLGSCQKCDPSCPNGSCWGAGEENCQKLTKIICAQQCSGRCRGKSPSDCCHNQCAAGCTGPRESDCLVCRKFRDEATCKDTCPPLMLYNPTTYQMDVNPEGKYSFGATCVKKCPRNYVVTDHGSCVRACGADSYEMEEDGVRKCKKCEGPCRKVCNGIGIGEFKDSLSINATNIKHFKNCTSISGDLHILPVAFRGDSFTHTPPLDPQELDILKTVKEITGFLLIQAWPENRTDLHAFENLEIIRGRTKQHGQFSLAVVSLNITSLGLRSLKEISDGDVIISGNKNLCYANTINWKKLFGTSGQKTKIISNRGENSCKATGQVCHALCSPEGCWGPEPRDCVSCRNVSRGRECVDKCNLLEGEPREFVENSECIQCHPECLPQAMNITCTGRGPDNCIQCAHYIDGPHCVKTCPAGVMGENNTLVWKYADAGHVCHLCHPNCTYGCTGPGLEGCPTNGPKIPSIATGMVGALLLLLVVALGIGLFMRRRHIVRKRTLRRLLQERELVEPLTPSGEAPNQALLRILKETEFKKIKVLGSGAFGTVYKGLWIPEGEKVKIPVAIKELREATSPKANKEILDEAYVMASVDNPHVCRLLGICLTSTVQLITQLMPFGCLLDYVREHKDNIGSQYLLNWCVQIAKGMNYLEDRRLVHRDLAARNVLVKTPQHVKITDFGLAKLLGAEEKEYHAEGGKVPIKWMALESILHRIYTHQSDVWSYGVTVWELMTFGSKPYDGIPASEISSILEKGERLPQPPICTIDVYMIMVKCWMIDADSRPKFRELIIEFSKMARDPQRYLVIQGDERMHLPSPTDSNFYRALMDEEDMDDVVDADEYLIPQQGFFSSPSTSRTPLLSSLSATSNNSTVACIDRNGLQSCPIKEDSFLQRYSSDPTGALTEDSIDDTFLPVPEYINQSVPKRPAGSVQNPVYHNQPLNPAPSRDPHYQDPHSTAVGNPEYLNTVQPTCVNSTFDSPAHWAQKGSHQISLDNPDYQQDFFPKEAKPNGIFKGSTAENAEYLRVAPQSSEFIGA
Sequence of Dickkopf-related protein 1 (Homo sapiens) (O94907 whole entry, looked up): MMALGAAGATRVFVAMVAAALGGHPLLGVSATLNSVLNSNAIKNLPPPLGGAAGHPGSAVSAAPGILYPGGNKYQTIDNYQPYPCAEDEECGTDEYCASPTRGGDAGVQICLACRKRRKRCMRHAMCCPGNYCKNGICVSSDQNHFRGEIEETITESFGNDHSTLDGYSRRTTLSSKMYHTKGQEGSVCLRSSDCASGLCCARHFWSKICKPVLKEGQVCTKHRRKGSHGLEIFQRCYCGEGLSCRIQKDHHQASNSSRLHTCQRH
Sequence of Fibroblast growth factor 10 (Homo sapiens) (O15520 whole entry, looked up): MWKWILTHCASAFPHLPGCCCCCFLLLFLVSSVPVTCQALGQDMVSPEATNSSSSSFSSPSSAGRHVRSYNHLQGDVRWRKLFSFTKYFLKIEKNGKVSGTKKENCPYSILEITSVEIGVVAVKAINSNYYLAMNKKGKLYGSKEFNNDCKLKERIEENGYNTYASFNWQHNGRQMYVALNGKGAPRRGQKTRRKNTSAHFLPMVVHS
Sequence of Neurogenic locus notch homolog protein 3 (Homo sapiens) (Q9UM47 whole entry, looked up): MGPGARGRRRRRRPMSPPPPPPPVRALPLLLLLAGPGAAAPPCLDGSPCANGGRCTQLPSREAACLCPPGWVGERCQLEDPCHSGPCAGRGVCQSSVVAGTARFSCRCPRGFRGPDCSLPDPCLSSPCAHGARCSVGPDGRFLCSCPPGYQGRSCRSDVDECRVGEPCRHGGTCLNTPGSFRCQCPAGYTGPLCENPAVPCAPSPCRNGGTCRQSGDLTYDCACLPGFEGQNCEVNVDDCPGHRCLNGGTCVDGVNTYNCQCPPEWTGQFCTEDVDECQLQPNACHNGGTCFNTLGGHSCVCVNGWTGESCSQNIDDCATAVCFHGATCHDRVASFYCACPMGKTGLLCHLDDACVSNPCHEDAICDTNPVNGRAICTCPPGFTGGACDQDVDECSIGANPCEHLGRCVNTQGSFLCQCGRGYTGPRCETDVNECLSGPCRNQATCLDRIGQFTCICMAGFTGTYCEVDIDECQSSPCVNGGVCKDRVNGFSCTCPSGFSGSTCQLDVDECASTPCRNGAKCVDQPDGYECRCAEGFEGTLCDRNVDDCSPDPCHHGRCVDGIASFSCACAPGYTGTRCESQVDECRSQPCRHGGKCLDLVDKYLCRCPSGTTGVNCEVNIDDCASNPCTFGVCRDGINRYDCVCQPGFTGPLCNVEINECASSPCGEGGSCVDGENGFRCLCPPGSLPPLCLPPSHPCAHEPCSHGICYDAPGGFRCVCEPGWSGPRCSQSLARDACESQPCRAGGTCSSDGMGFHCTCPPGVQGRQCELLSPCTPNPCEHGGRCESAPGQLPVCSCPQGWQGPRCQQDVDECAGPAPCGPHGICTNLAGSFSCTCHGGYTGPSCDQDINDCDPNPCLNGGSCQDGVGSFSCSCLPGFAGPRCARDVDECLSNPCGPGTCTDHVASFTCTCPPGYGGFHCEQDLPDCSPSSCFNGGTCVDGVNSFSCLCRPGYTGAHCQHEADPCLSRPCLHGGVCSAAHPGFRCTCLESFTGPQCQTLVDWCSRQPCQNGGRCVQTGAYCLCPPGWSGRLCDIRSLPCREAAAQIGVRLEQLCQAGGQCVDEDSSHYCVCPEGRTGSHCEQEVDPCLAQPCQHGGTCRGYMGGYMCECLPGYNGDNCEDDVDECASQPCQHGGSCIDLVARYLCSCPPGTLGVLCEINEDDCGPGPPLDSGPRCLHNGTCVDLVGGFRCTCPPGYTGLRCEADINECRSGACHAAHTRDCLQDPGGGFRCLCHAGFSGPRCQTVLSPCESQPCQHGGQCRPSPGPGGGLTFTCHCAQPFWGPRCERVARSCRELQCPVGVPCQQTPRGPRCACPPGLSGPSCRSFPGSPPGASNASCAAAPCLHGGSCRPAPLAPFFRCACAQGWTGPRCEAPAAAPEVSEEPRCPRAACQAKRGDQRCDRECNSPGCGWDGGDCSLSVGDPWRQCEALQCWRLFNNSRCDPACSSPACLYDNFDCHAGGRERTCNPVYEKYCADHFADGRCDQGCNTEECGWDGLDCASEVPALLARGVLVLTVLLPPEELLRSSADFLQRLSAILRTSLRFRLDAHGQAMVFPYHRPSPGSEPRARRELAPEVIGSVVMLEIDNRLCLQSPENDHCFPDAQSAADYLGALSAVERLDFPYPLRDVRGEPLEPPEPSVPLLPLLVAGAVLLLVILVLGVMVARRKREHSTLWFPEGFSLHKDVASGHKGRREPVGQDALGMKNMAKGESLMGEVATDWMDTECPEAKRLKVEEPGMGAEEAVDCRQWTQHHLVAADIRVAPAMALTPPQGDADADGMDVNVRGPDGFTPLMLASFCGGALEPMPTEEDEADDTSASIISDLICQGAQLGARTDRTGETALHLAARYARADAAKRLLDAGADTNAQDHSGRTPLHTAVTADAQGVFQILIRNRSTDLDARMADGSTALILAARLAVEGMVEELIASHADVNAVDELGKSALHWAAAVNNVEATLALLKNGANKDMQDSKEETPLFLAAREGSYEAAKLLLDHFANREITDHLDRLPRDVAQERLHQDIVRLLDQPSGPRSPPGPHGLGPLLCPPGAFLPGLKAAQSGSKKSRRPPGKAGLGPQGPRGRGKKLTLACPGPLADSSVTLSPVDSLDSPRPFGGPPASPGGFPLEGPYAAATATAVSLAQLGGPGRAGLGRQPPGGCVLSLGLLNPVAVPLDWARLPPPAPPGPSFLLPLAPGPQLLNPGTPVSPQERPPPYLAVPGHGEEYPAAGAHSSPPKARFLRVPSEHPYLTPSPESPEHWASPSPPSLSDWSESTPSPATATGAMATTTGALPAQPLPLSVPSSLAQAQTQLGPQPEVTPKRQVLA
Sequence of Torsin-1A-interacting protein 2 (Homo sapiens) (Q8NFQ8 whole entry, looked up): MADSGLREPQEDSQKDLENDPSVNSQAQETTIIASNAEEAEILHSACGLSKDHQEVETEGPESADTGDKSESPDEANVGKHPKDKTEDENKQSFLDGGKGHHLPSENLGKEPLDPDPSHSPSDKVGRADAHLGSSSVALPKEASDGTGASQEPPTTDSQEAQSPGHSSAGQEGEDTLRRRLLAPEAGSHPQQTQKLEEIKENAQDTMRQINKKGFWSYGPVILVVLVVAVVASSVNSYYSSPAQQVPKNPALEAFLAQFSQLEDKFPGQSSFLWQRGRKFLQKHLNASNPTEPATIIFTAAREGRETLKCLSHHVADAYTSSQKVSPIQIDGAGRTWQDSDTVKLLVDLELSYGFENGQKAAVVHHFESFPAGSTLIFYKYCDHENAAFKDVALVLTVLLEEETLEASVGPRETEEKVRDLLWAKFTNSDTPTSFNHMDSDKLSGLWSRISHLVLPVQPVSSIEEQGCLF

Turning to `C=CC[C@]1(C(N)=O)N=C(c2ccc(OCCCO)cc2)O[C@H]1c1ccccc1CN=[N+]=[N-]`, the composite z-score in [1] was 1.1; in assay [5] it was 3.05; in assay [7], 0.0565; in assay [8], 0.126; in [9], -0.907; in [10], 0.0183. The composite z-score in assay [11] is 0.255; in assay [12], 0.683; in [13] it was 1.24; in assay [15], 0.0555; in [16] it was 0.518; in [17] it was -1.03. In addition, the figures for the composite z-score in [18], in [19] and in assay [20] were -0.325, -0.632 and 1.46, respectively. Further, the z-score in [2] is -1.36 (inactive); in assay [3], -0.881 (inactive); in assay [4], -0.655 (inactive); in [6], 1.85 (inactive); in assay [14], -0.783 (inactive).

Consider `COC(=O)[C@H]1[C@@H]2COc3ccccc3[C@H]2N[C@H]1C(=O)OC`, for which the composite z-score was 0.213 in assay [1]; 0.584 in assay [5]; 0.0111 in [7]; 0.208 in assay [8]; 0.422 in assay [9]; -0.152 in assay [10]. Moreover, the composite z-score in assay [11] is 0.0829; in assay [12] it was -0.0995; in assay [13], 0.0399; in [15] it was 0.348; in assay [16], 0.332; in assay [17], 0.261. In addition, the composite z-score in assay [18] was determined as 0.327; in [19], 0.0008; in assay [20], 0.0992. Further, the z-score was -0.501 (inactive) in [2]; -8.98 (active) in [3]; 0.265 (inactive) in [4]; 0.694 (inactive) in [6]; -0.685 (inactive) in [14].

Turning to `COc1cc2c(cc1OC)CN(C(=O)[C@H]1[C@@H]3C(=O)O[C@@H](c4ccccc4)[C@@H](c4ccccc4)N3[C@@H](c3ccccc3OCCO)[C@]13C(=O)Nc1ccc(C#CC4(O)CCCCCC4)cc13)CC2`, the composite z-score was 1.55 in assay [1]; 2.83 in [5]; 0.0028 in assay [7]; 1.19 in assay [8]; 1.11 in assay [9]; 0.0965 in [10]. The composite z-score in assay [11] came out at 1.6; in assay [12], 0.329; in assay [13], 0.453; in assay [15] it was 1.06; in assay [16] it was 1.3; in [17] it was 0.525. In addition, the values for the composite z-score in assay [18], in assay [19] and in assay [20] were 0.564, 0.693 and 0.113, respectively. Besides, the z-score in assay [2] is 1.71 (inactive); in assay [3], 0.519 (inactive); in assay [4], 4.28 (inactive); in assay [6], 2.54 (inactive); in [14] it was -1.16 (inactive).

As for `COC(=O)[C@@]1(Cc2ccc(OC)cc2)[C@H]2c3cc(C(=O)N(C)C)n(CCc4ccc(OC)c(Br)c4)c3C[C@H]2CN1C(=O)c1ccccc1`, the composite z-score in assay [1] is 1.17; in assay [5] it was 3.33; in [7], 0.903; in [8], -0.54; in assay [9] it was 1.01; in assay [10], 0.674. Also, the composite z-score was 0.843 in [11]; 1.98 in assay [12]; 1.47 in assay [13]; 0.77 in assay [15]; 1.02 in [16]; -0.405 in [17]. Further, the composite z-score is 1.04 in assay [18], -0.884 in assay [19] and 0.463 in [20]. Moreover, the z-score in assay [2] is 0.557 (inactive); in assay [3] it was 0.236 (inactive); in assay [4], 2.82 (inactive); in assay [6], -0.76 (inactive); in [14], -1.13 (inactive).

`COCCOC(=O)N1C(=O)[C@@]2(c3cc(C#CCC(C(=O)OC)C(=O)OC)ccc31)[C@H](c1ccccc1OCCO)N1[C@H](c3ccccc3)[C@H](c3ccccc3)OC(=O)[C@H]1[C@@H]2C(=O)N1CCCCCCC1`: the composite z-score is 1.51 in assay [1]; 3.29 in assay [5]; 1.53 in assay [7]; 1.63 in assay [8]; 1.11 in assay [9]; 0.83 in assay [10]. In addition, the composite z-score in assay [11] was found to be 0.853; in [12], 1.97; in assay [13] it was 1.42; in assay [15], 0.834; in [16] it was 1.29; in assay [17], 0.852. The composite z-score in [18] is 1.56; in [19] it was 1.4; in [20], 1.61. In addition, the z-score was 1.22 (inactive) in assay [2]; 0.639 (inactive) in [3]; 3.35 (inactive) in assay [4]; -0.366 (inactive) in assay [6]; -0.247 (inactive) in assay [14].
